This note sets out measurements from the supplement of paper PMC6555819.

This experiment deals with PPARg homodimer (NR concentration 180 nM). Briefly: PBM binding z-score (relative to random genomic background probes); higher = stronger binding; sequences stand for … in GC…GCGATTGACAGCGTAGAATGAAGG
Put shortly: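 Custom Agilent 4×180K protein-binding microarrays carried double-stranded probes. Their 34-nt variable regions held direct-repeat seeds, single-nucleotide variants, half-site ablations and random human genomic background sequences. Arrays were incubated 1 h with ligand-free nuclear receptor dimers in PBS pH 7.4, 2% milk, 0.02% Triton X-100, 1 mM DTT, 0.2 mg/mL BSA and 0.4 mg/ml salmon testes DNA. Antibodies against each partner (one per run) detected binding, and scanned fluorescence was regression-normalized. Binding z-scores use random background probes as reference.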
Regarding ATCGCAAGGTCGACGAGGTGAGTATACACCGTTT, the PBM binding z-score is 0.0263.

Regarding GCTAGTTGGTCAGTAAAAGGTCACACCCCGGTCG, the PBM binding z-score was determined as 3.31.

Sequence ACTAGAAGGCCAAGTTTGGGTCACTCAAACAAAG returned a PBM binding z-score of 0.742. With TATACAGGGTCAAAGTCCAGAGTACGAATGTCGA the figure was 3.98; with GCTGCTAGGTCAGGTTGATCAGCTAACGGGTACG, 0.196. In turn, TCATATGGGTAATACAGGTGAAAGTCGGCATCTA registered a PBM binding z-score of 0.704. ACTAGCAGGTCAAGTTTGGGTCACTCAAACAAAG showed a PBM binding z-score of 3.76. TCTATTAGTTGAAGGCCAACCGACGAGTCCGTTT had a PBM binding z-score of 1.36. Under TTACCAAGGTGAAAGGTTGTTGATGCACGCCTTG stands 0.571.

CGAACTCGGTCATCCAGGACAGTGAATACATTGA yielded a PBM binding z-score of 0.363. Under TCATAGAGGTAAAAGGTGAAAGTCGGTGTGGTAA stands 0.851; under TTACCAAGGTGAGCTGAGGTCGTTGAACCAACTC, -0.0477. With TAGCCTAGGTCATTGGGCCAGTATCGTACGCATC the figure was 1.11; with AGAACTAGGGCAATGAGTTGATAGCACGGGTGGC, 0.447; with CCTACTGGACCATTCAGAGGTCATTGATCATATG, 3.36. As to CGTCCAAGGTCAAAGGACAGTGAAGAGATGACGG, the PBM binding z-score worked out at 2.89. With CGTCAAAGATCAACTAAGGTAACGTAAAGCACGC the figure was 0.91; with TAGCCTAGGTCATGTGCCAGTATACCACGCGAAC, 1.55; with TCATATAGGTAAACGCTAGGTGAAAGTCCGATCT, 0.646.

CCGACTGGGGCATAAGGATACCATAAGCCAGCCC had a PBM binding z-score of -0.477. With AATACAGGGTCATTGTAGGCCAGAGTACGCACAG the figure was 2.91; with ATAGAAAGGTCGAGGTGAGTATAGAGAAAGGGAA, 2.34. With ATCTCTAGGTCAAGATAGTTCAGTGAATGCAAAT the figure was 2.05. With ATACCAAGGTGATCGTGAAGTCGTTGATACTAAC the figure was 0.766; with AACTCTAGGTAACCAAGTTCAGTGAATGCCGAAC, 0.0478.

Sequence CCTGCTAGGTCACGGTCAGCTAATCTACAGTATG showed a PBM binding z-score of 2.79. With ATATGTAGGTTATGGGTCATTCAGGTTGGTTCGC the figure was 3.33. TTATCAAGGTGAGCTGAGGTCGTTGATCCAACTC gave a PBM binding z-score of 0.465.

The sequence ATCTCTAGGTAAGGTTCAGTGAAAGATCGATAGA displayed a PBM binding z-score of 1.1. TGAATGAGGTTAAAGATCTGGGAACGTGGCGTCG: the PBM binding z-score amounted to 0.811. The sequence CGTCAAAGTACAACTAAGGTAACGTAAAGCACGC gave a PBM binding z-score of 0.606. With CAAACTAGGTCAGAACAGGACAGTGAAGGATGAT the figure was 1.77; with GTACCAAGGTGAATAGGGCGTTGATGAGTAGGCG, 0.629.

AGAATGATGTTATACGTAGATCAGGGAAGAAAGT returned a PBM binding z-score of -0.218. CCTCGGAGGGCAACAGGAGGTCAGAGCTGCCAGA: the PBM binding z-score was 1.67.

Consider CCAGCCAGGTGAAAGGTAACTCAGTCTGGTACGC, for which the PBM binding z-score came out at 1.03. As to CTAGAAAGGTCGTGCTCAGGTGAGTATACCAAAC, the PBM binding z-score is 1.73.

Take ATATGTAGGTTACATCCGGGTCATTCAGGCTATG: the PBM binding z-score is 2.15. In turn, CCTAGCAGGCCAATTTGGGTCACTCAAGGCTTGA returned a PBM binding z-score of 0.323. CCTGCTAGGTCATGGTCAGATAATCTACAGTATG had a PBM binding z-score of 1.88.
